We go through 18 molecules from PubChem BioAssay (EPA / NIEHS).

SMILES strings stand for the structures. Results filed as inconclusive are left out. The source made the active and inactive calls. How the source made its calls, unless noted: active means hit-call score of the fitted dose curve at least 0.9, where 1 is the maximum; inactive means score below 0.9. Peptide text beside a SMILES is read from it.

The nature of test [1]: ACEA_ER_80hr: ACEA Biosciences xCELLigence Real-Time Cell Analysis on Estrogen Receptor Agonism for Proliferation (AID 2282667; active means hit-call score of the fitted dose curve at least 0.9, where 1 is the maximum). As to conditions: T47D proliferation, impedance (xCELLigence), 80 h. In outline:
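Impedance readout (RT-CES) of T47D proliferation at 80 h post-dose; gain of signal vs DMSO baseline. Compounds: 8 conc, 1:4 serial, top 100 uM final, ≤0.5% DMSO; biological duplicate.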

The nature of test [2]: ATG_CRE_CIS: Attagene CIS-FACTORIAL HepG2 Assay for human cAMP Responsive Element (CRE) binding protein 3 (AID 2282926). To be noted: HepG2 CRE cis-reporter, Attagene multiplexed mRNA; actives raise or lower the signal. In outline:
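Readout: fluorescently labelled reporter transcripts resolved by capillary electrophoresis after RT-PCR, taken 24 h post-dosing in transfected HepG2. Endogenous transcription factor activity drives each cis-element reporter; gain or loss of signal fitted relative to DMSO control.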

In test [3] the target is CCAAT/enhancer-binding protein beta (Homo sapiens) (UniProt P17676). The test is described as follows: ATG_C_EBP_CIS: Attagene CIS-FACTORIAL HepG2 Assay for human CCAAT/Enhancer Binding Protein (C/EBP) beta (AID 2282927). To be noted: HepG2 Attagene cis-factorial transcription factor reporter; actives raise or lower the signal. In outline:
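HepG2 transiently transfected with multiplexed reporter units under cis-regulatory promoters reporting endogenous C/EBPb activity. After 24 h exposure, reporter mRNA assayed by RT-PCR, fluorescent labelling, HpaI digestion and capillary electrophoresis; bidirectional fitting versus DMSO.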

Test [4] in a line: ATG_CMV_CIS: Attagene CIS-FACTORIAL HepG2 Assay for human CMV (Internal Marker) (AID 2282928).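 Further: endpoint acts as a background internal control marker rather than a target.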 To be noted: HepG2 CMV promoter reporter, transcription factor profiling; actives raise or lower the signal. In outline:
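24 h chemical treatment, HepG2 with transient multi-reporter transfection; RNA → oligo(dT) RT → PCR → 6-FAM extension → HpaI digest → CE fluorescence. Bidirectional fit, DMSO negative control.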

A short description of test [5]: ATG_DR4_LXR_CIS: Attagene CIS-FACTORIAL HepG2 Assay for human Liver X Receptor (LXR), DR4 submotif (AID 2282929). As to conditions: HepG2 Attagene DR4 cis-reporter, mRNA transcription; actives raise or lower the signal. The gist of the method:
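DR4 cis-reporter in HepG2, 24 h exposure. Detection: RT-PCR, 6-FAM labelling, CE fragment analysis. Endpoint fitted bidirectionally, DMSO = baseline.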

The target in test [6] is Aryl hydrocarbon receptor (Homo sapiens) (UniProt P35869). The test is described as follows: ATG_Ahr_CIS: Attagene CIS-FACTORIAL HepG2 Assay for human Aryl Hydrocarbon Receptor (Ahr) (AID 2282930). As to conditions: HepG2 AhR cis-factorial reporter transcription; actives raise or lower the signal. The gist of the method:
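HepG2 cells transiently transfected with cis-element-driven multiplexed reporter units; endogenous AhR activity read as reporter mRNA 24 h after dosing, via RT-PCR, 6-FAM labelling, HpaI digestion and capillary electrophoresis. Bidirectional fit relative to DMSO.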

The nature of test [7]: ATG_AP_1_CIS: Attagene CIS-FACTORIAL HepG2 Assay for human Activator Protein 1 (AP-1) (AID 2282931). To be noted: HepG2 Attagene cis-factorial AP-1 reporter mRNA; actives raise or lower the signal. In outline:
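Cis-regulated reporter units transiently expressed in HepG2 report endogenous transcription-factor activity. Signal: reporter mRNA at 24 h, via RT-PCR and fluorescent capillary electrophoresis. Endpoint derived by bidirectional fitting, DMSO as negative control.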

The nature of test [8]: ATG_AP_2_CIS: Attagene CIS-FACTORIAL HepG2 Assay for human Activator Protein 2 (AP-2) (AID 2282932). To be noted: HepG2 AP-2 cis-reporter, Attagene transcription factor profiling; actives raise or lower the signal. In outline: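 Liver-derived HepG2 line, cis-reporter system measuring endogenous factors; 24 h dosing; reporter mRNA detected by fluorescent RT-PCR and capillary electrophoresis.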

In test [9] the target is Retinoic acid receptor alpha (Homo sapiens) (UniProt P10276). Kind of test: ATG_DR5_RAR_CIS: Attagene CIS-FACTORIAL HepG2 Assay for human Retinoic Acid Receptor Alpha (RARE), DR5 submotif (AID 2282934). As to conditions: HepG2 Attagene cis-factorial RARE DR5 reporter, mRNA; actives raise or lower the signal. The gist of the method: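 HepG2 cells transiently transfected with multiplexed reporter units; DR5 cis-element drives reporter through endogenous transcription factors. After 24 h dosing, reporter mRNA quantified by RT-PCR, fluorescent labeling, HpaI digestion and capillary electrophoresis; bidirectional fitting versus DMSO.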
Chain of Retinoic acid receptor alpha (Homo sapiens) (P10276 whole entry, looked up): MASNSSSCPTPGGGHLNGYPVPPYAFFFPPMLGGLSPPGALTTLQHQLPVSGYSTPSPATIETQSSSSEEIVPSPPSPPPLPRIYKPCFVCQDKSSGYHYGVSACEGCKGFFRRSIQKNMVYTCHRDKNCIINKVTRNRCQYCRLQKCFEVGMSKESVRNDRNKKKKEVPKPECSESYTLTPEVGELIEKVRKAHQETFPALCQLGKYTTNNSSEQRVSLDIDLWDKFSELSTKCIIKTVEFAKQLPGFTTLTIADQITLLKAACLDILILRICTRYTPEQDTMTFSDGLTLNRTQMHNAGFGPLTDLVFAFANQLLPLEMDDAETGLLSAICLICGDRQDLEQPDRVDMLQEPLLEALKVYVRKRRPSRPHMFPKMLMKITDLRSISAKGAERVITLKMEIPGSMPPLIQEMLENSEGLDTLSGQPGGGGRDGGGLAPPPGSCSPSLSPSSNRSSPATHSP

The nature of test [10]: ATG_BRE_CIS: Attagene CIS-FACTORIAL HepG2 Assay for human Bone Morphogenetic Protein (BMP) Response Element (BRE) (AID 2282933). As to conditions: HepG2 BMP response element reporter, Attagene transcription factor profiling; actives raise or lower the signal. In outline:
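After a 24 h chemical treatment, transiently transfected HepG2 cells were lysed for RNA; reporter transcripts were quantified by fluorescent RT-PCR and capillary electrophoresis, normalised to DMSO.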

For orientation: AC50 means the midpoint of the concentration-response curve, whichever way the signal moves.

Chain of Aryl hydrocarbon receptor (Homo sapiens) (P35869 whole entry, looked up): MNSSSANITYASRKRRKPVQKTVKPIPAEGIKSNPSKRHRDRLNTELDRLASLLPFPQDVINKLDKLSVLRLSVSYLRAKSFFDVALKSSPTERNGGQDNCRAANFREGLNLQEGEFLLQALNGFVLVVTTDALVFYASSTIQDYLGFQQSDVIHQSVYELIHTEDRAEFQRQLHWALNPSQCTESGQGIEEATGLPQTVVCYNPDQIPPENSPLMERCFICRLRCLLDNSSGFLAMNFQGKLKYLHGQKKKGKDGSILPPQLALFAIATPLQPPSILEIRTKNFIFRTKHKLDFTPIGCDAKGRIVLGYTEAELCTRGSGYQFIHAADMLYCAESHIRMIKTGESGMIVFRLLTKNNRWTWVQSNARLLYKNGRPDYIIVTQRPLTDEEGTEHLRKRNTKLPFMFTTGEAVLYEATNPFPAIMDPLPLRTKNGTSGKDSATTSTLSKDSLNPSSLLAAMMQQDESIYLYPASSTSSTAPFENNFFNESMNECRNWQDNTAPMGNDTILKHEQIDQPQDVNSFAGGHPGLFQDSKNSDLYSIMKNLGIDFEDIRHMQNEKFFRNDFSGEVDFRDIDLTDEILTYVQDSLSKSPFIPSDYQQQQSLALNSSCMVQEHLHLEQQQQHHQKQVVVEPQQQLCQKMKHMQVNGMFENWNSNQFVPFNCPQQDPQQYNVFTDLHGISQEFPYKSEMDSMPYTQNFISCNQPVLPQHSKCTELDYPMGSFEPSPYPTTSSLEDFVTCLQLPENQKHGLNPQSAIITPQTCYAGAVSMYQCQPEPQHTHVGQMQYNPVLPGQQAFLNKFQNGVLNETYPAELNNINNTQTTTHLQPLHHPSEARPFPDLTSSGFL
Chain of CCAAT/enhancer-binding protein beta (Homo sapiens) (P17676 whole entry, looked up): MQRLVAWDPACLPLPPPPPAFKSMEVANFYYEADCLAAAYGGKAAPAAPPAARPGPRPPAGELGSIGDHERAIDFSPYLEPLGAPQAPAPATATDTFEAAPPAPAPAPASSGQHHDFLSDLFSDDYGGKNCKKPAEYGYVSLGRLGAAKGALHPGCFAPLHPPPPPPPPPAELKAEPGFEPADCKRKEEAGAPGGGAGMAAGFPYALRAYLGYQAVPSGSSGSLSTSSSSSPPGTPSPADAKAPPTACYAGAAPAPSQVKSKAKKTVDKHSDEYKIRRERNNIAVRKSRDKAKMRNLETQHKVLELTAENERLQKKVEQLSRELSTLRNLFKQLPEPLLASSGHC

Regarding `CCCCC(CC)COC(=O)/C=C/c1ccc(OC)cc1` (centres undefined), the call in [1], in test [2], in [3], in [4], in test [5] and in test [6] was inactive. Besides, the molecule was classed as inactive in test [7], in test [8] and in test [9].
On to `CC(=O)CCC1=C(C)CCCC1(C)C`, for which the outcome in test [1], in test [2], in [3], in [4], in test [5] and in [6] was inactive. Also, the molecule was called inactive in [7], in [8], in [10] and in test [9].
Take `COC(=O)[C@H](Cc1ccccc1)NC(=O)[C@@H](N)CC(=O)O` (H-Asp-Phe-OMe): the call in test [1], in test [2], in test [3], in [4], in [5] and in test [6] was inactive. Besides, the molecule was called inactive in test [7], in [8], in test [10] and in test [9].
`Cc1cccc(C(C)(C)C)c1O`: the call in test [1], in test [2], in [3], in test [4], in [5] and in [6] was inactive. Besides, the result in test [7], in test [8] and in [9] was inactive.
Regarding `CC1CCC(C(C)(C)S)C(=O)C1` (centres undefined), the molecule was called inactive in [1], in test [2], in test [3], in test [4], in [5] and in [6]. Besides, the molecule was called inactive in test [7], in test [8] and in test [9].
With `COc1nccnc1CC(C)C`, the molecule was called inactive in test [1], in test [2], in [3], in test [4], in test [5] and in [6]. In addition, the outcome in [7], in test [8], in test [10] and in test [9] was inactive.
In the case of `C=CCNCC=C`, the result in test [1], in [2], in test [3], in test [4], in test [5] and in test [6] was inactive. Moreover, the molecule was called inactive in test [7], in [8], in [10] and in [9].
Consider `C=Cc1ccc(OC(C)=O)cc1`, for which the call in test [1], in [2], in test [3], in test [5], in test [6] and in test [7] was inactive. Also, the outcome in [8], in [10] and in test [9] was inactive. Also, the AC50 in [4] is 13.1 µM (active).
In the case of `CCCCCCC=O`, the AC50 in test [1] was 10.9 µM (active). Also, the molecule was classed as inactive in [2], in test [3], in test [4], in test [5], in [6] and in test [7]. In addition, the call in test [8], in [10] and in test [9] was inactive.
As for `CN1CCN(C)CC1`, the molecule was classed as inactive in [1], in test [2], in test [3], in [4], in test [5] and in [6]. Also, the outcome in test [7], in test [8], in test [10] and in test [9] was inactive.
For `CC1=C(O)C(=O)C(C)O1` (centres undefined), the molecule was called inactive in test [1], in test [2], in test [3], in test [4], in [5] and in [6]. Moreover, the molecule was called inactive in [7], in test [8], in test [10] and in [9].
As to `C/C=C/C=C/CCCCCCCO`, the molecule was classed as inactive in test [1], in test [2], in test [3], in [4], in [6] and in test [8]. Further, the molecule was called inactive in test [9]. For the same molecule, the values for the AC50 in test [5], in test [7] and in test [10] were 183 µM (active), 127 µM (active) and 156 µM (active), respectively.
On to `Cc1cc(C)n(CO)n1`, for which the outcome in [1], in [2], in test [3], in [4], in [5] and in test [6] was inactive. The call in test [7], in [8] and in test [9] was inactive.
Consider `O=C(O)C1CCC(C(=O)O)CC1` (centres undefined), for which the result in test [1], in test [2], in [3], in test [4], in [5] and in test [6] was inactive. Also, the molecule was classed as inactive in [7], in [8] and in test [9].
`COc1ccc(C(=O)c2ccccc2)c(O)c1`: the result in [1], in test [2], in [3], in [6], in [8] and in test [9] was inactive. Besides, the AC50 was 79.6 µM (active) in test [4], 115 µM (active) in test [5], 168 µM (active) in test [7] and 158 µM (active) in test [10].
In the case of `CCOC(=O)C1=NOC(c2ccccc2)(c2ccccc2)C1`, the outcome in [1], in test [2], in test [3], in test [4], in [5] and in [6] was inactive. Moreover, the molecule was classed as inactive in [7], in [8], in test [10] and in [9].
For `CC=CC(=O)OCC(C)C`, the molecule was classed as inactive in test [1], in test [2], in test [3], in test [4], in test [5] and in test [6]. The outcome in test [7], in [8], in [10] and in [9] was inactive.
In the case of `CC(=O)c1ccc(S(=O)(=O)NC(=O)NC2CCCCC2)cc1`, the outcome in test [1], in [2], in [3], in [4], in test [5] and in test [7] was inactive. For the same molecule, the result in [8] and in [9] was inactive. The AC50 in test [6] was 100 µM (active).
